This is an account of results in PubChem BioAssay AID1851 (National Center for Advancing Translational Sciences (NCATS), 2009).

Structures are written as SMILES. Screen size: about 16,000 compounds; about 4,000 (25%) were called active. Inconclusive results (about 26%) are left out. These entries were drawn from the full list. Values without a mark were called inactive. The call rests on the fitted dose curve; in most records, active means well fitted curve in the direction sought with a large enough effect; inconclusive means small, poorly fitted or top-dose-only effect, or effect the other way; inactive means no such curve, though single readings can be large or run the other way.
On the % scale 0 is the no-effect control and ±100 the full control effect.

The target of this assay is Cytochrome P450 2C9 (Homo sapiens) (UniProt P11712). The assay can be described thus: Cytochrome panel assay with activity outcomes. The note with it: recombinant CYP, pro-luciferin dealkylation, luminescence, p450-cyp2c9; series mostly up to 57.1 µM; activity, negative = inhibition: at the top concentration.
Chain of Cytochrome P450 2C9 (Homo sapiens) (P11712 whole entry, looked up): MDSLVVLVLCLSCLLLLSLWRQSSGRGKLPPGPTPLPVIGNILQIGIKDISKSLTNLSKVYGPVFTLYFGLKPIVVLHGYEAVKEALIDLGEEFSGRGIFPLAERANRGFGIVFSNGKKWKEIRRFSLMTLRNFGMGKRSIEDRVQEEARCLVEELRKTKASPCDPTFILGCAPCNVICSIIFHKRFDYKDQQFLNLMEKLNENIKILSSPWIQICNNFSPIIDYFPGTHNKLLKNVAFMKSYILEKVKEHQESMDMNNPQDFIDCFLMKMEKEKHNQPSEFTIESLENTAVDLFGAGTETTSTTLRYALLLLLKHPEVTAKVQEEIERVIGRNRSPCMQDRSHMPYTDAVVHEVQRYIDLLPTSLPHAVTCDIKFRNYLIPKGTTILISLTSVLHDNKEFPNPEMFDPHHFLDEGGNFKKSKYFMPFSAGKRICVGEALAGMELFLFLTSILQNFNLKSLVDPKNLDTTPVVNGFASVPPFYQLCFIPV
`CCOC(=O)N/N=C1/C[C@@H](O)[C@@H](O)[C@@H]2[C@@H]3C(=O)N(C(C)(C)C)C(=O)[C@H]3CC[C@@H]12`: the “activity, negative = inhibition” value is 6.14% [at 11.4 µM].
Consider `COc1ccc(-c2nc3cnc(N4CCNCC4)nc3n(C)c2=O)cc1`, for which the “activity, negative = inhibition” value was -21.4%.
On to `NC(=O)CN1CCOCCOCCOCCOCCOCC1`, for which the “activity, negative = inhibition” value is -26.1%.
On the same count and under the same terms, for `CCCCCCCNS(=O)(=O)c1cccc2c(Cl)cccc12` the value was -21.1%; for `Cn1c(-c2ccccc2)cnc1N`, 5.03%; for `O=C1C2CCC(C(O)C2)N1Cc1ccccc1` (stereo unspecified), -15.5%.
Consider `N[C@@H](CSCc1ccccc1)C(=O)O`, for which the activity, negative = inhibition is 11.8% [at 11.4 µM].
Same read-out and setting: the value for `CN(C)Cc1ccccc1-c1nccc(Nc2ccc(F)cc2)n1` was 6.01% [at 2.29 µM].
Same read-out and setting: for `CCCc1nc(SCC(=O)NNC(=O)C2CCCCC2)c2ccccc2n1` the value was 5.32%.
In the case of `COc1ccccc1CNc1cc(-c2cccc(C#N)c2)ncn1`, the activity, negative = inhibition is 8.28% [at 2.29 µM].
On the same count and under the same terms, for `CO[C@H]1COC(=O)CCC[C@@H](C)[C@H](OC)COC(=O)[C@@H](C)NC(=O)C/C=C\[C@@H]1C` the value was -11.7% [at 11.4 µM]; for `CCC(CC)C(=O)c1c[nH]c(C(=O)NCCCN2CCOCC2)c1`, -7.46%.
In the case of `CC(NC(=O)C1(C)CC1(Br)Br)C(C)(C)C` (stereo unspecified), the AC50 was 31.6 µM (active).
As for `Cc1cc(C)c(S(C)(=O)=O)c(Oc2ccc(C(C)(C)C)cc2)n1`, the AC50 was 7.08 µM (active).
Regarding `COC(=O)c1cc(-c2ccccc2)sc1NC(=O)CN1C(=O)c2ccccc2C1=O`, the AC50 was 2.82 µM (active).
With `Cc1noc(C)c1-c1nc(Nc2ccncc2)c2ccccc2n1`, the activity, negative = inhibition was -10.8% [at 2.29 µM].
Turning to `O=C(NNc1cccc(Cl)n1)Nc1ccccc1Cl`, the “activity, negative = inhibition” value was 2.18%.
The same measure, in the same setting: the value for `N[C@H](Cc1ccc(Cl)cc1)C(=O)O` was 23.1%; that for `N#Cc1cccc(NC(=O)N2CC3(CCN(C(=O)c4ccco4)CC3)C2)c1` was -15.6%.
The same measure, in the same setting: for `CCOC(=O)CCCN` the value was 4.7% [at 11.4 µM].
Consider `c1ccc2c(NC3CCNCC3)nc(-c3ccoc3)nc2c1`, for which the activity, negative = inhibition was -0.161% [at 2.29 µM].
Still for that read-out and setting: the value for `O=S(=O)(c1ccc(F)cc1)N1CCCC(CO)C1` (stereo unspecified) was -17.2%; that for `CCN(CC)C(=O)C1=C(C)NC(=S)NC1c1cn(-c2ccccc2)nc1-c1ccc(Cl)cc1` (stereo unspecified) was -22.4%; that for `CCn1c(CC(C)C)n[nH]c1=S` was -29.6%.
Same read-out and setting: for `COc1cc(N)c(Cl)cc1C(=O)OCCCN1CCCCC1` the value was 20.3%.
Turning to `COc1ccc(C(=O)NC(=S)NNC(=O)CCc2ccccc2)cc1`, the AC50 was 2.82 µM (active).
`CC(C)(C)C(=O)N1CCN(c2ccc([N+](=O)[O-])c(NCC3CCCO3)c2)CC1` (stereo unspecified): the concentration at half-maximal activity (AC50) is 12.6 µM (active).
As to `Cc1cc(=O)oc(C)c1C(=O)N1CCCCC1`, the “activity, negative = inhibition” value was 1.7%.
The same measure, in the same setting: for `O[C@H](CNc1ccccn1)c1ccccc1` the value was -4.96% [at 11.4 µM].
The same measure, in the same setting: the value for `CC1CN(C2CCN(C(=O)c3cccc(Cl)c3)CC2)CC(C)O1` (stereo unspecified) was -23.4%; that for `CCOC(=O)c1sc2nc3c(cc2c1N)COC(C(C)C)C3` (stereo unspecified) was -14.7%.
Consider `Cc1ccc(NC(=O)N(Cc2ccco2)C(C)c2ccco2)cc1C` (stereo unspecified), for which the AC50 was 12.6 µM (active).
As for `COc1ccc(-c2ccc(/C=C3\C(=O)N(c4ccccc4)N=C3c3ccccc3)o2)c([N+](=O)[O-])c1`, the concentration at half-maximal activity (AC50) is 2.51 µM (active).
In the case of `N#C/C(=C\c1cc(Cl)cc(Cl)c1O)C(=O)NC1CCCCC1`, the half-maximal activity concentration (AC50) was 12.6 µM (active).
The same measure, in the same setting: for `COc1ccc(S(=O)(=O)NCc2ccc(C(=O)N3CCN(c4ccccn4)CC3)cc2)cc1` the value was 3.98 µM (active); for `Cc1ccc(N(C(=O)Cn2nnc(-c3ccc(F)cc3)n2)C(CC(C)C)C(=O)NCC2CCCO2)cc1` (stereo unspecified), 3.98 µM (active).
On to `Cc1nnc(SCC(=O)NCC2CCCCC2)n(N)c1=O`, for which the “activity, negative = inhibition” value is -28.7%.
As for `COc1ccc(C(=O)N2CCC3(CCCN(C)C3)CC2)cc1`, the “activity, negative = inhibition” value is -17.7%.
For the compound `N#CC(c1ccc(Cl)cc1)c1nc2ccccc2nc1C(F)(F)F` (stereo unspecified), the concentration at half-maximal activity (AC50) was 1.41 µM (active).
On to `O[C@@H]1[C@@H](OCc2ccccc2)OC[C@H](O)[C@@H]1O`, for which the activity, negative = inhibition was 0.912% [at 11.4 µM].
Still for that read-out and setting: for `Cc1noc(C)c1-c1cncnc1NCc1ccccc1` the value was 18.5% [at 2.29 µM].
Take `O=C(c1cc(C(F)(F)F)cc(C(F)(F)F)c1)N1CCC[C@@]2(CCN(c3ccccc3)C2)C1`: the “activity, negative = inhibition” value was 24%.
On to `COc1ccc(Nc2ncc3c(n2)CC(c2ccc(C)cc2)CC3=O)cc1` (stereo unspecified), for which the concentration at half-maximal activity (AC50) was 5.01 µM (active).
Still for that read-out and setting: for `CC(=O)c1cccc(NC(=O)/C(=C\c2ccco2)NC(=O)c2cccs2)c1` the value was 8.91 µM (active).
Turning to `CC(=O)Nc1ccc(-c2nnc(SCC(=O)c3ccc4c(c3)Cc3ccccc3-4)n2C)cc1`, the half-maximal activity concentration (AC50) was 12.6 µM (active).
Same read-out and setting: the value for `N#Cc1c(-n2ccnc2)cccc1-n1ccnc1` was 0.562 µM (active).
Take `N#Cc1cccc(NC(=O)N2CCCC3(CCN(C(=O)c4csnn4)CC3)C2)c1`: the “activity, negative = inhibition” value was 0.0244%.
Same read-out and setting: the value for `C[C@H](N=C(NC#N)Nc1ccncc1)C(C)(C)C` was -23.6%.
For `O=C(c1cc(C(F)(F)F)cc(C(F)(F)F)c1)N1CCC2(CCN(Cc3ccccc3)CC2)CC1`, the “activity, negative = inhibition” value was -0.296%.
Same read-out and setting: for `COc1ccc2cc3cc(C(=O)NCc4ccccn4)oc3nc2c1` the value was 17.7%.
With `COc1ccc(C(=O)Nc2scc(-c3ccc(Cl)cc3Cl)c2C(N)=O)cc1`, the half-maximal activity concentration (AC50) was 0.631 µM (active).
Take `C=CC[C@@H]1C=C[C@H](O/N=C(\C)CCN2CCCCc3nc(C)c(C)cc32)[C@H](CO)O1`: the activity, negative = inhibition was 0.735% [at 11.4 µM].
As to `CCN1C(=O)[C@H]2[C@H]3[C@H](O)[C@H](O)C/C(=N/NC(=O)OCc4ccccc4)[C@H]3CC[C@@H]2C1=O`, the activity, negative = inhibition is -10.2% [at 11.4 µM].
As to `CC#C[C@@]1(O)CC[C@H]2[C@@H]3CCC4=CC(=O)CCC4=C3[C@H](c3ccc(N(C)C)cc3)C[C@]21C`, the concentration at half-maximal activity (AC50) was 3.98 µM (active).
On to `O=C1C2C3c4ccccc4C(c4ccccc43)C2C(=O)N1c1nc(-c2ccccc2)cs1` (stereo unspecified), for which the AC50 is 0.891 µM (active).
As to `COC(=O)c1c(C)[nH]c(C)c1C(=O)c1ccccc1Cc1ccccc1`, the “activity, negative = inhibition” value is -10.3%.
Regarding `CN1CCN(c2ncnc3ccc(-c4cccc(NS(C)(=O)=O)c4)cc23)CC1`, the activity, negative = inhibition was 22.3% [at 2.29 µM].
As for `CN(C)CCCNC(=O)c1cc2c3ccccc3n(C)c2s1`, the “activity, negative = inhibition” value was -7.37%.
On the same count and under the same terms, for `COc1cc(Cl)c(CC(=O)c2c[nH]c3ccccc23)cc1OC` the value was -14.5% [at 11.4 µM].
As for `S=C(Nc1ccccc1)Nc1ccc(OCc2ccccc2)cc1`, the “activity, negative = inhibition” value was -35.1%.
On the same count and under the same terms, the value for `CO/N=C(\C(=O)N[C@@H]1C(=O)N2C(C(=O)O)=C(COC(N)=O)CS[C@@H]12)c1ccco1` was -0.22% [at 25.6 µM].
Regarding `O=C=Nc1ccc(Cc2ccc(N=C=O)cc2)cc1` (tested in a mixture with another compound), the activity, negative = inhibition is 2.55% [at 11.4 µM].
As for `C=CCSc1nc2ccccc2n1C(=O)/C=C/c1cc(OC)c(OC)c(OC)c1`, the AC50 is 7.94 µM (active).
In the case of `CCN(CC)CCNC(=O)C(C)c1nn(C)c(=O)c2ccccc12` (stereo unspecified), the “activity, negative = inhibition” value was -0.184%.
Same read-out and setting: for `CC(C)=CCNc1ncnc2nc[nH]c12` the value was -9.02% [at 11.4 µM].
In the case of `COCCn1c(=O)cnc2cnc(Oc3ccc(OC)cc3)nc21`, the “activity, negative = inhibition” value was 0.762%.
For the compound `Cc1ncc([N+](=O)[O-])n1CC(C)O` (stereo unspecified), the “activity, negative = inhibition” value was 10%.
In the case of `Cc1cc2nc(-c3ccc(SCC(=O)N4CCc5ccccc54)nc3)[nH]c2cc1C`, the AC50 was 3.55 µM (active).
Take `Cc1cc(C)c(C#N)c(OCC(=O)c2ccc(Br)cc2)n1`: the half-maximal activity concentration (AC50) is 10 µM (active).
For `O=C(CSc1nnc2c3ccccc3c3ccccc3c2n1)Nc1ccccc1`, the AC50 is 2.51 µM (active).
Regarding `Cc1ccc(CSc2nnc(-c3ccncc3)n2CC2CCCO2)cc1` (stereo unspecified), the AC50 was 15.8 µM (active).
The same measure, in the same setting: for `CCN1C(=O)/C(=C2\SC(=S)N(CCCOC)C2=O)c2ccccc21` the value was 0.794 µM (active); for `COc1ncc2ncc(=O)n(Cc3cccs3)c2n1`, “inactive”.
Consider `CC(/C=N/NC(=O)c1cccc([N+](=O)[O-])c1)=C\c1ccccc1`, for which the AC50 is 0.355 µM (active).
For `N=c1ccn2c(n1)O[C@H]1[C@@H](OP(=O)(O)O)[C@H](CO)O[C@H]12`, the “activity, negative = inhibition” value was 5.28% [at 11.4 µM].
Regarding `C=CCNS(=O)(=O)c1cccc2cc(C(=O)O)c(O)cc12`, the half-maximal activity concentration (AC50) is 2.82 µM (active).
Still for that read-out and setting: the value for `O=C(Nc1ncc(Cc2cccc(Cl)c2)s1)c1cccs1` was 11.2 µM (active).
The same measure, in the same setting: the value for `CC(C)c1cccc2nc3c(c(C(C)(C)C)c12)Cn1c-3cccc1=O` was 10 µM (active).
Take `COc1ccc(CNc2nc3ccccc3n2Cc2ccccc2)cc1OC`: the AC50 is 8.91 µM (active).
Take `CN1CCCCC1=NCCCn1cnc2c1c(=O)n(C)c(=O)n2C`: the “activity, negative = inhibition” value was 6.66%.
The same measure, in the same setting: for `Cc1cc(Cl)ccc1Oc1ncc(-c2ccc(Cl)cc2)cn1` the value was -15.3%; for `O=C(O)[C@@H](O)Cc1ccccn1`, -2.15% [at 11.4 µM].
Take `CCOC(=O)c1ccccc1Oc1c(F)c(F)nc(NCCO)c1F`: the AC50 is 6.31 µM (active).
Take `Cc1ccc(C(C(=O)NCc2ccco2)N(C(=O)CNC(=O)c2cccs2)c2ccc(C)cc2)cc1` (stereo unspecified): the “activity, negative = inhibition” value was -21.2%.
The same measure, in the same setting: for `CCOc1ccc2nc3cc(N=Nc4ccc(N)nc4N)ccc3c(N)c2c1` the value was 1.7% [at 11.4 µM].
For `CC(=O)c1c(N2CCC(C(N)=O)CC2)nc(=S)n(-c2ccccc2)c1C`, the “activity, negative = inhibition” value was -23.7%.
The same measure, in the same setting: the value for `Cc1ccc(C2C(C(=O)c3sc(C)nc3C)=C(O)C(=O)N2CCN2CCOCC2)o1` (stereo unspecified) was 12.4%.
On the same count and under the same terms, the value for `Nc1ncnc2c1ncn2[C@H]1O[C@@H](C(=O)OCCO)[C@@H](O)[C@H]1O` was -1.34% [at 11.4 µM]; that for `CCCNC(=O)N1N=C(c2ccc(N)cc2)c2cc3c(cc2[C@H]1C)OCO3` was -17%.
Consider `Cc1cnc(CNc2ncncc2-c2ccc(C(=O)N(C)C)cc2)cn1`, for which the “activity, negative = inhibition” value was 26.6% [at 2.29 µM].
Same read-out and setting: for `CCOC(=O)Cc1cc(=O)n2[nH]c(C)c(C#N)c2n1` the value was -6.59%.
On the same count and under the same terms, the value for `O=C(CC(=O)NN=C1CCCC1)NCCc1ccccc1` was -21.1%.
With `CCCc1c(OCCCOc2ccc(OCC(=O)O)cc2)ccc(C(C)=O)c1O`, the AC50 is 10 µM (active).
As to `COc1ccccc1-c1cncnc1NCc1cccc(C)c1`, the activity, negative = inhibition is -10.6% [at 2.29 µM].
For `O=C(NN=C1C2CC3CC(C2)CC1C3)c1ccncc1`, the “activity, negative = inhibition” value was -27.1%.
On the same count and under the same terms, for `CO[C@@H]1COC(=O)C/C=C\[C@H](C)COC(=O)[C@H](Cc2ccccc2)NC(=O)C/C=C\[C@H]1C` the value was -22.5% [at 11.4 µM].

One may read the AC50 as the concentration at which the activity in the assay is half-maximal.
